Here are results for 55 compounds from PubChem BioAssay AID1851 (National Center for Advancing Translational Sciences (NCATS), 2009).

Hit rate of the full screen: of about 16,000 compounds, about 5,800 (36%) were called active. Inconclusive results (about 23%) are left out. The call rests on the fitted dose curve; in most records, active means well fitted curve in the direction sought with a large enough effect; inconclusive means small, poorly fitted or top-dose-only effect, or effect the other way; inactive means no such curve, though single readings can be large or run the other way. Some of the results follow.
On the % scale 0 is the no-effect control and ±100 the full control effect.

For the experiment, the target named is Cytochrome P450 2C19 (Homo sapiens) (UniProt P33261). The experiment is described as follows: Cytochrome panel assay with activity outcomes. The settings on record: recombinant CYP, pro-luciferin dealkylation, luminescence, p450-cyp2c19; series mostly up to 57.1 µM; activity, negative = inhibition: at the top concentration.
Cytochrome P450 2C19 (Homo sapiens), sequence (P33261 whole entry, looked up): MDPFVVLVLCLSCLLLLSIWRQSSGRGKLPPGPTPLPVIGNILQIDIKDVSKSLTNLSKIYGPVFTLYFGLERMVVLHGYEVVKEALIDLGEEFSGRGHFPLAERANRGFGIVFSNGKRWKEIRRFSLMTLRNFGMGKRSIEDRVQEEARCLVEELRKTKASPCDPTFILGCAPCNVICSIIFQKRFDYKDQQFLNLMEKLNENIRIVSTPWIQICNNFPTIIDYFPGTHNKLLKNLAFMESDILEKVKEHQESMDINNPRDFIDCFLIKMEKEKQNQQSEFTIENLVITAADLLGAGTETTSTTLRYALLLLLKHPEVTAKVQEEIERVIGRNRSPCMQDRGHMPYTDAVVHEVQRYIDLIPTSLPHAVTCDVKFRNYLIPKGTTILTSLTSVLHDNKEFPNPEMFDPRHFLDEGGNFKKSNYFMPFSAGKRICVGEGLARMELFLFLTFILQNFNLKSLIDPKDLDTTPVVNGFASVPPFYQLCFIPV
Turning to `CC(C)(c1ccc(OC[C@@H]2CO2)cc1)c1ccc(OC[C@H]2CO2)cc1`, the “activity, negative = inhibition” value was 21.1% (inactive). For `COc1ccc(Cn2c(N)c(C(=O)NCc3ccco3)c3nc4ccccc4nc32)cc1`, the AC50 is 2.51 µM (active). Consider `Cc1ccc(S(=O)(=O)NCC2CCC(C(=O)N3CCC4(CC3)OCCO4)CC2)cc1` (stereo not given), for which the concentration at half-maximal activity (AC50) was 14.1 µM (active). With `NCCCN1CCN(c2ccccc2)CC1`, the activity, negative = inhibition is 2.32% [at 11.4 µM] (inactive). Same read-out and setting: as for `COc1cc(CCN)c(OC)c(OC)c1`, the figure is 70.8% [at 11.4 µM] (inactive). With `O=C(O)CN1CCN(CC(=O)O)CC(=O)[O][Hg][O]C(=O)C1`, the AC50 was 0.794 µM (active). Take `CCN1CCN(S(=O)(=O)c2ccc(Cl)nc2)CC1`: the AC50 result is “inactive”.

Regarding `C[C@@H]1O[C@@H](O[C@H]2C[C@@H](O)[C@]3(CO)[C@@H]4[C@@H](O)C[C@]5(C)[C@H]([C@@H]6COC(=O)C6)CC[C@@]5(O)[C@H]4CC[C@@]3(O)C2)[C@H](O)[C@H](O)[C@@H]1O`, the “activity, negative = inhibition” value is 10.9% (inactive).

Take `O=C1c2ccccc2-c2cc([N+](=O)[O-])c([N+](=O)[O-])cc21`: the AC50 is 0.398 µM (active).

In the case of `Cc1ccc2c(c1)C1CN(C)CCC1N2C(=O)Nc1cccc(Cl)c1` (stereo not given), the concentration at half-maximal activity (AC50) was 25.1 µM (active). Turning to `NCCP(=O)(O)O`, the activity, negative = inhibition was 26% [at 11.4 µM] (inactive). With `c1ccc(CCN2CCOCC2)nc1`, the activity, negative = inhibition was 1.5% [at 11.4 µM] (inactive).

In the case of `COC(=O)[C@H]1[C@H](c2ccccc2)C(=O)[C@@]2(O)c3ccccc3O[C@@]12c1ccccc1`, the “activity, negative = inhibition” value was -15.7% [at 11.4 µM] (inactive).

`N[C@H](CP(=O)(O)O)C(=O)O`: the “activity, negative = inhibition” value was 27% (inactive). On the same count and under the same terms, the same measure for `C[C@@H]1O[C@H](OC2[C@@H](O)[C@H](O)C(O)[C@H](O)[C@H]2O)[C@@H](N)C[C@@H]1N=C(N)C(=O)O` (stereo not given in full): 19% [at 11.4 µM] (inactive). As to `Oc1ccc2c3c1O[C@H]1c4c(c5ccccc5n4Cc4ccccc4)C[C@]4(O)[C@H](C2)N(CC2CC2)CC[C@@]314`, the “activity, negative = inhibition” value is -17.4% (inactive). On the same count and under the same terms, as for `O=C(c1ccccc1)[C@H]1[C@H](c2ccccc2[N+](=O)[O-])N1C1CCCCC1` (stereo not given in full), the figure is -82.8% [at 11.4 µM] (inactive); as for `O=c1[nH]cnc2[nH]cc(CN3CCCCC3)c12`, 39.9% [at 11.4 µM] (inactive); as for `N[C@@H](Cn1oc(=O)[nH]c1=O)C(=O)O`, -33.9% (inactive). As to `Cc1c(OCC(F)(F)F)ccnc1CS(=O)c1nc2ccccc2[nH]1` (stereo not given), the AC50 was 0.1 µM (active). As to `O=C(c1ccccc1F)c1cn(Cc2ccccc2)c2ccccc12`, the AC50 is 1.26 µM (active). For `O=C(Oc1ccccc1)N1CCC[C@@]2(CCN(C(c3ccccc3)c3ccccc3)C2)C1`, the “activity, negative = inhibition” value is -38.5% (inactive). `O=C(O)CC[N+](=O)[O-]`: the “activity, negative = inhibition” value is 37.9% (inactive). On to `c1ccc2c(c1)Sc1ccccc1N2C[C@H]1CN2CCC1CC2`, for which the “activity, negative = inhibition” value was 38.1% [at 11.4 µM] (inactive). As to `N#CCCCC[N+]12CN3CN(CN(C3)C1)C2`, the activity, negative = inhibition was 19.8% [at 11.4 µM] (inactive). Same read-out and setting: as for `C[As+](C)(c1ccc(Br)c([N+](=O)[O-])c1)c1ccc(Br)c([N+](=O)[O-])c1.O=[N+]([O-])O`, the figure is 27.9% [at 11.4 µM] (inactive); as for `CC[N@+]1(C)CCC[C@@H](OC(=O)C(O)(c2ccccc2)c2ccccc2)C1`, -6.54% [at 25.6 µM] (inactive). Regarding `C[N+]1(C)[C@@H]2CC[C@H]1CC(OC(=O)c1c[nH]c3ccccc13)C2` (stereo not given in full), the “activity, negative = inhibition” value was 19.7% (inactive). As for `C[C@H](N)c1cccc(Cl)c1Cl`, the “activity, negative = inhibition” value is 26.2% (inactive).

Turning to `CN=C(NC#N)NCCSCc1nc[nH]c1C`, the concentration at half-maximal activity (AC50) is 31.6 µM (active).

For the compound `O=C1CN=C(c2cccs2)c2c(sc3c2CCCC3)N1`, the AC50 was 15.8 µM (active). Turning to `CC(=O)N[C@@H]1CCSC1=O`, the activity, negative = inhibition is 14.5% [at 25.6 µM] (inactive). As to `CN(C)CCOC(=O)COc1ccc(Cl)cc1`, the “activity, negative = inhibition” value is 30.2% (inactive). On to `CN(C)CCCc1c[nH]c2ccccc12`, for which the “activity, negative = inhibition” value is -13.7% [at 11.4 µM] (inactive). For `N#CC(C#N)=Cc1cc(O)c(O)c(O)c1`, the “activity, negative = inhibition” value is -24.2% (inactive). Consider `Cc1ccc(N2C(=O)/C(=C/c3ccc(CN(CCC#N)S(C)(=O)=O)o3)C(=O)NC2=S)cc1C`, for which the half-maximal activity concentration (AC50) is 10 µM (active). Consider `C[C@@H]1CC[C@@H]2N(C1)C[C@H]1[C@@](O)([C@H](O)C[C@]3(O)[C@H]4CC[C@H]5[C@]6(O)O[C@]4(C[C@]13O)[C@@]5(C)CC[C@@H]6O)[C@@]2(C)O`, for which the activity, negative = inhibition was 1.59% [at 11.4 µM] (inactive). Consider `CC(C)(C)C(=O)CP(=O)(O)O`, for which the activity, negative = inhibition was 34.5% [at 11.4 µM] (inactive).

Consider `C[N+]1(C)CCO[C@@](O)(c2ccc(-c3ccc([C@]4(O)C[N+](C)(C)CCO4)cc3)cc2)C1`, for which the “activity, negative = inhibition” value is -4.09% (inactive). In the case of `CC(C)NC(=O)N1CCCC2(CCN(C(=O)Oc3ccccc3)CC2)C1`, the “activity, negative = inhibition” value was -29% (inactive).

Take `C=C(C)[C@H]1CN[C@H](C(=O)O)[C@@H]1CC(=O)O`: the “activity, negative = inhibition” value was 28% (inactive). As to `N[C@H](CCCP(=O)(O)O)C(=O)O`, the “activity, negative = inhibition” value is -8.91% (inactive). On to `C[C@H]1CN(C2CCC(C#N)(c3ccc(F)cc3)CC2)CC[C@@]1(C(=O)O)c1ccccc1` (stereo not given in full), for which the activity, negative = inhibition was -32.5% [at 25.6 µM] (inactive). Same read-out and setting: as for `COC1(CS(=O)c2ccccc2)CCN(CCc2c[nH]c3ccc(F)cc23)CC1` (stereo not given), the figure is -32.7% (inactive). As for `CC(C)(C)NC[C@H](O)c1ccccc1Cl`, the “activity, negative = inhibition” value was -21.7% (inactive). With `C=C1[C@@H]2CC[C@H]3[C@@]4(C)C[C@@H](O[C@@H]5O[C@H](CO)[C@H](OS(=O)(=O)O)[C@@H](OS(=O)(=O)O)[C@@H]5OC(=O)CC(C)C)C[C@@H](C(=O)O)[C@H]4CC[C@@]3(C2)[C@H]1O`, the “activity, negative = inhibition” value was 24.2% [at 25.6 µM] (inactive). As to `O=C(CN1CCCCC1)Nc1ccc(Br)cc1C(=O)c1ccccc1Cl`, the AC50 was 7.94 µM (active). For the compound `CCOC(=O)C1Cc2c([nH]c3ccccc23)CN1` (stereo not given), the AC50 was 1.58 µM (active). Take `CN1C(=O)C(=Cc2ccccc2Oc2ccc(Cl)c(F)c2)C(=O)N(C)C1=O`: the AC50 was 3.55 µM (active). With `O=C(Oc1ccccc1)N1CCC2(CCCN(Cc3nccs3)C2)CC1`, the “activity, negative = inhibition” value is 22.6% (inactive). As to `C[N+]1(C)C2CC[C@H]1CC(OC(=O)[C@@H](CO)c1ccccc1)C2` (stereo not given in full), the activity, negative = inhibition was 14.6% [at 11.4 µM] (inactive). The same measure, in the same setting: as for `COc1cc2c(cc1OC)[C@]13CC[N@+]4(C)CC5=CCO[C@H]6CC(=O)N2[C@@H]1[C@@H]6[C@@H]5C[C@]34O`, the figure is -1.84% [at 11.4 µM] (inactive).

As for `C(=C/c1ccccc1)/CN1CCN(CCOC(c2ccccc2)c2ccccc2)CC1`, the half-maximal activity concentration (AC50) is 10 µM (active). For the compound `CC(C)CCn1c(N)c(C(=O)NCc2cccs2)c2nc3ccccc3nc21`, the AC50 is 2.51 µM (active). Take `O=C(Nc1ccc(Cl)cc1C(=O)c1ccccc1Cl)c1ccco1`: the half-maximal activity concentration (AC50) is 2.82 µM (active).

The AC50 is the concentration at which the activity in the assay is half-maximal.
